Experimental findings from publication PMC6925144, “A prospective compound screening contest identified broader inhibitors for Sirtuin 1” (Scientific Reports, 2019) are described below.

In all, about 3,200 compounds were measured (“TSA(without NAD+) / Primary screening (TSA) / delta Tm (K)”: median about -0.07, highest 2% from about 0.37 on). The sample as a whole holds a higher share of the highest values than the screen did.

NAD-dependent deacetylase Sirtuin 1, sequence (Q96EB6 2-747 limits assumed): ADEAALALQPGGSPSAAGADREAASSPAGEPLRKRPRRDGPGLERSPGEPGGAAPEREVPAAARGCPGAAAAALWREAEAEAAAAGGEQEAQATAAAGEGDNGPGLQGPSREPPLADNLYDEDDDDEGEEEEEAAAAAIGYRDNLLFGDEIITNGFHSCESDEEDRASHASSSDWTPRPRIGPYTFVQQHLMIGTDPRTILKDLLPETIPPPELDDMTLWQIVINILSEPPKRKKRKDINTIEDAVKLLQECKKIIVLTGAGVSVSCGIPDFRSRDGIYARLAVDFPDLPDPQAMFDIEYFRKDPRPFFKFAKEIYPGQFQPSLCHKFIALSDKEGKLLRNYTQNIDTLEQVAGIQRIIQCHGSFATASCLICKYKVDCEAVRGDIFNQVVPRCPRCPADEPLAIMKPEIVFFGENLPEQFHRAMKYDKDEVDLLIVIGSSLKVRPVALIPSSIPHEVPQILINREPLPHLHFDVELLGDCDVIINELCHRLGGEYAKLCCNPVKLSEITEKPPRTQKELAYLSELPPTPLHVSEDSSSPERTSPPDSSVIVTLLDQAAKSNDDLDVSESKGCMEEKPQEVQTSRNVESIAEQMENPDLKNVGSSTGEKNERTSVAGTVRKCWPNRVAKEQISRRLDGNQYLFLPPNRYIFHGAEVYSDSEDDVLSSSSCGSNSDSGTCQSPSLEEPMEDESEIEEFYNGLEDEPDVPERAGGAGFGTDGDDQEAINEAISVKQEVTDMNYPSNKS

This experiment deals with NAD-dependent deacetylase Sirtuin 1 (human, UniProt Q96EB6). Description: primary screen, delta tm. Set-up: single well (n = 1). As to conditions: 10 µM. How it is done:
A total of 3,192 compounds extracted from the proposed lists were first screened by thermal shift assay (TSA), which determined a melting temperature shift (ΔTm) of Sirtuin 1 upon the addition of a test compound at a concentration of 10 µM (n = 1) with primary hit criteria of ΔTm > 0.45 K or ΔTm < −1.5 K. Primary hits (48 compounds) were retested in the same assay at three concentrations (5, 10, 20 µM, n = 4) for hit confirmation and for dose-dependency check. Secondary hits (41 compounds) were checked their selectivity for Sirtuin 1 based on counterscreening on unrelated protein targets (bovine carbonic anhydrase (CA) and recombinant SH2 domain of hABL1 kinase (ABL1)) at three different concentrations (5, 10, 20 µM, n = 4), which yielded 38 hit compounds, hereafter referred to as TSA hits. The TSA screening above was conducted in the absence of NAD+.
With `NC(=O)c1ccc(CNC2CCCCCC2)o1`, the “TSA(without NAD+) / Primary screening (TSA) / delta Tm (K)” value came to -0.05 K. Under `COc1ccc(N(C)S(=O)(=O)c2cccc(C(=O)Nc3ccc4ccccc4c3)c2)cc1` stands 0.82 K. In the case of `CC(C)(CNc1ncnc2ccsc12)C(N)=O`, the “TSA(without NAD+) / Primary screening (TSA) / delta Tm (K)” value turned out to be -0.02 K. On to `CCCOc1ccc(C(=O)C2=C(O)C(=O)N(CCCN3CCOCC3)C2c2ccccc2F)cc1` (stereo not drawn), for which the “TSA(without NAD+) / Primary screening (TSA) / delta Tm (K)” value is on record as -0.27 K.

As for `CC(C)(C)c1ccccc1NC(=O)c1ccc(S(=O)(=O)N2CCCC2)cc1`, the “TSA(without NAD+) / Primary screening (TSA) / delta Tm (K)” value stood at -0.07 K.

Consider `CC(NC(=O)COC(=O)c1ccc2c(c1)S(=O)(=O)c1ccccc1C2=O)C12CC3CC(CC(C3)C1)C2` (stereo not drawn), for which the “TSA(without NAD+) / Primary screening (TSA) / delta Tm (K)” value is reported as 0.17 K. For `CC(=O)Nc1ccc(CNCc2ccccc2CN2CCCC2)cc1`, the “TSA(without NAD+) / Primary screening (TSA) / delta Tm (K)” value was -0.12 K. The result for `CC(NC(=O)COC(=O)CCCN1C(=O)c2cccc3cccc(c23)C1=O)C12CC3CC(CC(C3)C1)C2` (stereo not drawn) reads -0.34 K; that for `Cc1ccc(NC(=O)NCCc2cccc(O)c2)cc1NC(=O)NCCc1cccc(O)c1`, 0.38 K. The result for `O=C(CCl)c1c(-c2ccccc2)[nH]c2ccccc12` reads -0.04 K; that for `N#Cc1c(Cn2nnc3ccccc3c2=O)cn2ccccc12`, 0.07 K; that for `Cc1ccc(-c2nn(-c3ccccc3)cc2C(=O)NCc2nnc3ccccn23)cc1`, -0.03 K.

As to `O=C1CCc2cc(NC(=O)c3cccnc3)ccc2N1`, the “TSA(without NAD+) / Primary screening (TSA) / delta Tm (K)” value is given as -0.04 K. Consider `COc1ccc(-c2nn(-c3ccccc3)cc2CN(CCCCCCN(Cc2cn(-c3ccccc3)nc2-c2ccc(OC)cc2)C(=O)CCC(=O)O)C(=O)CCC(=O)O)cc1`, for which the “TSA(without NAD+) / Primary screening (TSA) / delta Tm (K)” value is recorded as 0.37 K. The result for `O=C1/C(=C/c2cnn(-c3ccccc3)c2)Oc2cc(O)ccc21` reads 1.25 K; that for `Cn1ncc2c(=O)n(CC(=O)N3CCCc4c(C(N)=O)cccc43)cnc21`, -0.18 K; that for `NC(=O)NCc1ccc(C(=O)Nc2nc(-c3c[nH]c(C(N)=O)c3)cs2)cc1`, -0.03 K.

On to `COc1ccc(N(C)S(=O)(=O)c2cccc(C(=O)Nc3ccc(Br)cc3F)c2)cc1`, for which the “TSA(without NAD+) / Primary screening (TSA) / delta Tm (K)” value was 0.07 K. Under `O=C1/C(=C/c2ccccc2)Oc2cc(O)ccc21` stands 0.08 K.

On to `CN1CCCN(c2ccc(NC(=O)NCCCNC(=O)c3cccc(O)c3)cc2F)CC1`, for which the “TSA(without NAD+) / Primary screening (TSA) / delta Tm (K)” value came to 0.02 K. Under `O=C1NC(=S)N/C1=C\c1ccccc1OCc1ccc(C(=O)O)cc1` stands 0.38 K; under `Cc1noc(C)c1CC(=O)OCc1cn(-c2ccccc2)nc1-c1ccc(Cl)cc1`, 0.22 K; under `O=C(NC(=S)Nc1ccc(-c2nc3ccccc3[nH]2)cc1)C12CC3CC(CC(C3)C1)C2`, 0.58 K. Turning to `CCNC(=O)c1cccc(NC(=O)C2CCN(S(=O)(=O)c3cc(C(C)(C)C)ccc3C)CC2)c1`, the “TSA(without NAD+) / Primary screening (TSA) / delta Tm (K)” value is reported as 0.17 K.
